The source of these data is PubChem BioAssay AID743269 (The Scripps Research Institute Molecular Screening Center, 2014).

The whole screen tested about 370,000 compounds, of which about 2,400 (0.65%) were called active.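 The calls were made as follows: active = inhibition above the screen-wide mean plus 3 SD (cut at about 13% in these data); inactive = the rest.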 Shown is part of a subset that was picked to be rich in actives.

This assay relates to HIV-1 integrase (with human LEDGF/p75). The assay can be described thus: blockers of LEDGF/p75-dependent integrase strand transfer – biochemical, TR-FRET, high throughput, primary screen (AID 743269).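 Also: signal is the Cy5 over europium emission ratio at 671 and 618 nm; 0% = plate median of compound wells.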 The settings on record: TR-FRET IN-LEDGF/p75 DNA integration, Eu/Cy5; at 3.7 µM; stronger effect = higher value. (In general: In TR-FRET formats the signal depends on donor and acceptor labels being close together.)
For orientation: inhibition means the drop in the measured response relative to a control, in per cent. Consider `c1cncc(CNc2ccnc(-c3ccc4c(c3)OCO4)n2)c1`, for which the inhibition is 2.55% (inactive).
On to `CCN(CC)C(=O)CC[C@@H]1CC[C@]2(CCCN(S(=O)(=O)C3CCCCC3)C2)O1`, for which the inhibition is -3.12% (inactive).
Regarding `CCOC(=O)c1ccc(NC(=O)Cn2cnc3cc(C)c(C)cc32)cc1`, the inhibition is -0.18% (inactive).
On to `CCOC(=O)[C@]12CCCCC/C=C\1N(Cc1ccc(OC)cc1)C(=O)[C@H]2CC(=O)NCc1ccc(C)o1`, for which the inhibition is -2.04% (inactive).
On to `CC[C@@H](CCC(=O)N(c1ccccc1)c1ccccc1)C1CC1`, for which the inhibition is -0.47% (inactive).
For `O=C(O)C(CCc1ccccn1)c1ccccc1` (configuration not stated), the inhibition is 0.2% (inactive).
On to `O=C(NCCCc1ccccc1)[C@H](Cc1ccccc1)NC1(C(=O)NCCc2c[nH]c3ccccc23)CCC1`, for which the inhibition is -0.75% (inactive).
Turning to `Cn1c(-c2ccc(F)cc2)cnc1SCC(=O)NNC(=O)Cc1ccccc1`, the inhibition was -1.96% (inactive).
Turning to `Cn1c(SCC(=O)N2CCCC2)nnc1-c1ccc2c(c1)OCO2`, the inhibition was 0.18% (inactive).
As to `CC(C)CNc1cccc2c1S(=O)(=O)N(Cc1cn(Cc3ccccc3C(F)(F)F)nn1)Cc1ccccc1O2`, the inhibition was -0.84% (inactive).
To `O=C(NCCc1c[nH]c2ccccc12)OCc1cn(-c2c(F)cccc2F)nn1` belongs 4.42% (inactive); to `Cc1cc(C)c2nc(-c3ccco3)cc(C(=O)O)c2c1`, 57.2% (active); to `CN(C)S(=O)(=O)c1cccc(C(=O)N/N=C\c2ccco2)c1`, -0.56% (inactive).
In the case of `CSc1ccc(-c2c(C#N)c(N)nc3c2c(C)nn3-c2ccccc2)cc1`, the inhibition was -1.93% (inactive).
For `COCc1cc(C)nc2sc3c(=O)n(-c4cccc5ccccc45)nnc3c12`, the inhibition was 18.6% (active).
`COc1ccc(CN2C(=O)N3Cc4cc(OC)ccc4C3CS2(=O)=O)cc1` (configuration not stated): the inhibition was 0.03% (inactive).
As to `CCCCC(=O)N[C@@H]1CC[C@@]23CCCN2C(=O)CCC[C@H]3[C@H]1C`, the inhibition is 0.47% (inactive).
In the case of `COc1cccc(N(C)C(=O)[C@@H](C)[C@@H](O)c2ccc3ccccc3c2)c1`, the inhibition is 2.81% (inactive).
On to `O=C(CSc1nc2ccccc2n1Cc1ccccc1)NNC(=S)Nc1ccccc1`, for which the inhibition was 5.2% (inactive).
To `Cc1sc2nc(SCC(N)=O)n(C)c(=O)c2c1C` belongs 1.58% (inactive); to `O=C(CSc1nc2ccccc2n1Cc1ccccc1Cl)N/N=C\c1c[nH]c2ccccc12`, 5.76% (inactive).
Under `O=[N+]([O-])c1ccc(C=Nc2ccc(Cl)cc2Cl)s1` stands -0.56% (inactive).
Under `CCOC(=O)c1[nH]c(C)c(C(=O)OCC(=O)N2c3ccccc3CC2C)c1C` (configuration not stated) stands 0.57% (inactive); under `Cn1c(SCc2nc3ccccc3s2)nnc1-c1ccc2c(c1)OCO2`, 14.7% (active).
As to `COc1ccnc(NC(=S)N2CCN(c3ncc(C(F)(F)F)cc3Cl)CC2)c1`, the inhibition is 4.7% (inactive).
As for `CC1(OC(=O)C2CCCC2)C(=O)C=C2C=C(c3ccc(C#N)cc3)OC=C2C1=O` (configuration not stated), the inhibition is 13.4% (active).
Under `O=C1OC(NC(=O)c2ccccc2)C(N2CCOCC2)=C1Cl` (configuration not stated) stands 1.92% (inactive).
For `O=C(CSc1nnc(COc2ccccc2)n1-c1ccc(Cl)cc1)Nc1ccc2c(c1)OCO2`, the inhibition was -1.91% (inactive).
In the case of `COc1ccccc1C(=O)CSc1nnc(-c2ccccn2)n1-c1ccccc1`, the inhibition was -0.35% (inactive).
To `COCCn1nnnc1C(c1cc2ccc(OC)cc2[nH]c1=O)N1CCc2ccccc2C1` (configuration not stated) belongs 23.1% (active).
Under `CCOC(=O)C1=C(C)NC2=C(C(=O)CC(C)(C)C2)C1c1ccc2c(c1)OCO2` (configuration not stated) stands -1.19% (inactive); under `CCOc1ccc(-n2c(SCC(=O)Nc3cc(C)c(NC(=O)c4ccccc4)cc3OC)nnc2-c2cccs2)cc1`, 1.97% (inactive); under `CCCn1c(C)cc(/C=C(\C#N)C(=O)OCC(=O)Nc2cc(OC)c(OC)c(OC)c2)c1C`, 4.46% (inactive).
`COc1ccccc1/C=C/C1=NC(=C\N(C)C)/C(=O)O1`: the inhibition is -2.48% (inactive).
Under `Cc1ccc(-n2c(SCC(=O)Nc3ccc(S(=O)(=O)Nc4nccs4)cc3)nnc2-c2cccnc2)cc1` stands 8.17% (inactive); under `CCOc1cccc(=O)c2c(C)n(CC3CCCO3)c(C)c12` (configuration not stated), 19.8% (active).
To `COC(=O)c1cc(S(=O)(=O)N2CCN(C(=O)C3CCCO3)CC2)cn1C` (configuration not stated) belongs 8.59% (inactive); to `COC(=O)[C@]12C[C@H](CC(=O)N3CCN(C(=O)C4CC4)CC3)C(=O)N(CCC3=CCCCC3)C1=C[C@H](C(C)C)O[C@@H]2C1CC1`, -2.49% (inactive); to `O=C(CCCCCN1C(=O)C2C3C=CC(C3)C2C1=O)Nc1ccccn1` (configuration not stated), 1.71% (inactive).
Consider `Cc1cccc2cc3c(N)c(C(=O)N4CCCc5ccccc54)sc3nc12`, for which the inhibition was 1.54% (inactive).
Take `NC1=CC(=O)C(=O)c2cccnc21`: the inhibition was 40% (active).
For the compound `C[C@@H]1ON(C)[C@H]2C[C@H]3c4[nH]c5cccc(-c6ccc7c(c6)OCO7)c5c4CCN3C[C@@H]12`, the inhibition was 4.41% (inactive).
Take `Cc1cccc(C(=O)OC(C)CN2CCCC2)c1` (configuration not stated): the inhibition was 1.96% (inactive).
`COC(=O)[C@]12C[C@H](CC(=O)NCc3cccc4ccccc34)C(=O)N(CCc3ccc(OC)c(OC)c3)C1=C[C@H](C1CCCC1)O[C@@H]2C`: the inhibition is 3.8% (inactive).
Under `O=C(NNC(=S)NC1CCCCC1)c1ccccc1Cl` stands 0.05% (inactive); under `CN[C@H]1C[C@H]2c3cc(N4CCOCC4)ccc3CCN2C[C@H]1[C@H](C)O`, 3.07% (inactive); under `Oc1c(CN2CCOCC2)ccc(CN2CCOCC2)c1O`, 58% (active).
Take `O=C(NC1CCCCC1)N1CCc2[nH]c3ccccc3c2C1`: the inhibition is 35.1% (active).
Consider `Cc1c(C(C)c2ccccc2O)[nH]c2ccccc12` (configuration not stated), for which the inhibition is -2.27% (inactive).
Take `CC(C)(C)NC(=O)C(c1cccnc1)N(C(=O)c1cnco1)c1ccc(C(C)(C)C)cc1` (configuration not stated): the inhibition was 0.93% (inactive).
To `COc1ccccc1-c1cc(C(=O)NCCCn2ccnc2)no1` belongs 16.7% (active).
In the case of `C=CCN1C(=O)[C@H](CC(=O)N2CCN(C(=O)OCC)CC2)[C@@]2(C(=O)OCC)CCCC=C12`, the inhibition was -0.39% (inactive).
Turning to `Cc1cc2c(c(=O)n1Cc1ccco1)C(c1ccccc1)C(C#N)=C(N)O2` (configuration not stated), the inhibition was 42.2% (active).
In the case of `O=C1C=CC(=O)N1c1ccc(N2CCCCC2)cc1`, the inhibition was 14.3% (active).
In the case of `N[C@@H](Cc1ccccc1)C(=O)N1CCC[C@@H]1C(=O)N1CCC2CCN(S(=O)(=O)c3ccccc3)CC21` (some centres not stated), the inhibition was 3.42% (inactive).
Take `OC(c1ccccc1)C(CN1CCOCC1)c1ccccc1` (configuration not stated): the inhibition was 2.05% (inactive).
Consider `COc1ccc(-n2c(COc3ccc(C)cc3)nnc2SCC(=O)Nc2ccc(Oc3ccccc3)cc2)cc1`, for which the inhibition is -0.53% (inactive).
To `O=C(NCc1ccco1)C1CCCN(S(=O)(=O)c2ccc(Cl)s2)C1` (configuration not stated) belongs -0.9% (inactive).
In the case of `Nn1c(SCC(=O)Nc2ccc(S(N)(=O)=O)cc2)nnc1-c1n[nH]c2c1CCC2`, the inhibition is 5.06% (inactive).
Take `COc1ccc(-n2c(SCC(=O)Nc3ccc4cn[nH]c4c3)nnc2-c2cccnc2)cc1`: the inhibition is -0.62% (inactive).
`CC(=O)c1nc2ccccc2n1Cc1ccccc1`: the inhibition was 22.6% (active).
With `CC(C)CSc1nnc(-c2cccnc2)n1Cc1ccccc1`, the inhibition was 1.09% (inactive).
In the case of `CN1C(=O)c2cc(NS(C)(=O)=O)ccc2OC[C@@H]2O[C@@H](CC(=O)NCc3ccc(-c4ccccc4)cc3)CC[C@H]21`, the inhibition was 0.81% (inactive).
To `Cc1ccc(-c2cnc(NC(=O)CCC(=O)N(C)Cc3ccccc3)n2C)cc1` belongs 38.1% (active); to `COc1ccnc(C(=O)N2CCC(Oc3cccnc3)CC2)c1`, -0.27% (inactive); to `COC(=O)c1cc(N2CCNCC2)nc2ccccc12`, -3.62% (inactive).
`C[C@H](C(=O)N(C)c1ccccc1)[C@@H](O)c1ccc2ccccc2c1`: the inhibition is -3.07% (inactive).
For `COc1ccc([C@H]2OC(=O)C[C@H]2C(=O)N2CCN(c3ccccc3F)CC2)cc1OC`, the inhibition was 1.9% (inactive).
For the compound `CCCn1c(C)cc(-c2csc(NC(=O)CCc3nc4ccccc4c(=O)[nH]3)n2)c1C`, the inhibition is 5.25% (inactive).
Take `Clc1ccc(-n2c(COc3ccccc3)nnc2SCc2nc3ccccc3[nH]2)cc1`: the inhibition is -0.48% (inactive).
`COc1ccc(S(=O)(=O)/N=C2\C=C(NS(=O)(=O)c3ccccc3)C(=O)c3ccccc32)cc1`: the inhibition was 15.6% (active).
For the compound `O=C(CSc1nc2ccccc2nc1N1CCCCC1)N1CCN(S(=O)(=O)c2cccc([N+](=O)[O-])c2)CC1`, the inhibition was 7.35% (inactive).
Under `CC(C(=O)Nc1ccc(S(=O)(=O)N2CCCC2)cc1)N(C)Cc1ccc(F)cc1` (configuration not stated) stands -5.41% (inactive).
As to `NS(=O)(=O)c1ccc(CCNC(=O)CN2C(=O)c3ccccc3S2(=O)=O)cc1`, the inhibition was 4.15% (inactive).
To `Brc1ccc(C2CC(c3ccccc3)=Nc3ccccc3N2)cc1` (configuration not stated) belongs 5.04% (inactive); to `CCOC(=O)[C@@]12CN(C(=O)OC(C)(C)C)CC=C1N(Cc1ccc(OC)cc1)C(=O)[C@H]2CC(=O)NCc1ccc(OC)c(OC)c1`, -2.96% (inactive).
Take `C#CCCN([C@H](C(=O)OC)C(C)C)S(=O)(=O)c1ccc(F)cc1Br`: the inhibition is -3.33% (inactive).
To `O=C(CCS(=O)(=O)c1ccccc1)Nc1ccc(Cl)c(Cl)c1` belongs -0.44% (inactive); to `Cc1ccc(C(=O)N(Cc2ccccn2)CC2CCCO2)cc1` (configuration not stated), -1.5% (inactive); to `Cc1ccc(C2=CCN(C)C(=O)N2c2ccc(Cl)cc2)cc1`, 0.69% (inactive).
Take `CCN(C(=O)[C@@H](C1CC1)[C@@H](O)c1ccc2ccccc2c1)c1ccccc1`: the inhibition was -2.01% (inactive).
Under `O=C(NCc1cccs1)C1CCN(S(=O)(=O)c2ccccc2[N+](=O)[O-])CC1` stands 3.07% (inactive).
